Reference: the supplement of paper PMC3334620
Whole data set: some 33,000 sequences, median “E-score (-0.5 to 0.5)” near -0.04, cut for the highest 2% near 0.36. Only a selection was taken, and the highest values are over-represented in it overall.

What follows are sequences tested against T1, Hmlalpha2 (UniProt P0CY09) (assay: PBM E-score (8-mer binding enrichment) (E-score (-0.5 to 0.5)); higher = stronger / more preferred TF binding). Details: protein concentration: 200 nM; construct: GST-full length.
T1 sequence: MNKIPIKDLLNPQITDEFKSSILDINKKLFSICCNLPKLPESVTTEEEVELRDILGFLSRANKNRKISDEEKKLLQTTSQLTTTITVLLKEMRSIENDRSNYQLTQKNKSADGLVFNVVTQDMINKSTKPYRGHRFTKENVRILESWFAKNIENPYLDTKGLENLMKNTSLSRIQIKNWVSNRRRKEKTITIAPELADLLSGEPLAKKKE
Experimental: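 Universal 'all 10-mer' protein binding microarrays (Agilent AMADID 015681) probed with GST-tagged S. cerevisiae TFs (full-length or DBD) made by in vitro transcription/translation (PURExpress), about 100-200 nM. Bound TF was detected with fluorescent anti-GST. Each ungapped 8-mer (which stands for itself and its reverse complement) is scored by the PBM enrichment score (E-score), a modified Wilcoxon-Mann-Whitney statistic from -0.5 to +0.5, computed with the Universal PBM Analysis Suite. Scale: above 0.35 generally sequence-specific binding.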
In the case of ACGTAAAG, the “PBM E-score” value was 0.372. In the case of GTAATAAA, the “PBM E-score” value was 0.35. For GCTGTAAA, the “PBM E-score” value was 0.336. In the case of TACGTTAA, the “PBM E-score” value was 0.325. With CCGCGGCC the “PBM E-score” value was -0.192. For CCGTGTCG, the “PBM E-score” value was 0.233. For CGATGTAC, the “PBM E-score” value was 0.221. For ATACACTA, the “PBM E-score” value was 0.149. With ACACGGGC the “PBM E-score” value was 0.325. GTATAAGA was tested, and the “PBM E-score” value was 0.116. In the case of ACACACGG, the “PBM E-score” value was 0.277. With AGGCGATG the “PBM E-score” value was -0.128. ACATGCGT was tested, and the “PBM E-score” value was 0.399. In the case of CGTCCATA, the “PBM E-score” value was 0.0125. For GTTCTACA, the “PBM E-score” value was 0.29. With ATCTACAG the “PBM E-score” value was 0.151. In the case of CCTTCACA, the “PBM E-score” value was 0.0306. For TCAGCGGA, the “PBM E-score” value was -0.169. With CTTGCTTC the “PBM E-score” value was 0.0506. For AAACGACA, the “PBM E-score” value was 0.235. In the case of ATACACAC, the “PBM E-score” value was 0.429. For AAGGTGGT, the “PBM E-score” value was -0.0621. With AGCCATCG the “PBM E-score” value was -0.171. In the case of TATGTTGA, the “PBM E-score” value was 0.364. In the case of ATACATGA, the “PBM E-score” value was 0.465. CATACGCG was tested, and the “PBM E-score” value was 0.177. In the case of CATACACG, the “PBM E-score” value was 0.398. CTTATACA was tested, and the “PBM E-score” value was 0.252. AACACTAT was tested, and the “PBM E-score” value was 0.231. For ATTCACCA, the “PBM E-score” value was 0.0468. In the case of ATCGGGGC, the “PBM E-score” value was -0.175. GGAATAGA was tested, and the “PBM E-score” value was -0.0449. ACTAACGG was tested, and the “PBM E-score” value was -0.168. In the case of AAGAGGCA, the “PBM E-score” value was -0.184. CACACGAG was tested, and the “PBM E-score” value was 0.152. CATGTATA was tested, and the “PBM E-score” value was 0.466. For GGCATGTA, the “PBM E-score” value was 0.439. CGATTTTA was tested, and the “PBM E-score” value was 0.081. With ACTTTAGA the “PBM E-score” value was -0.0293. For AGGTACAT, the “PBM E-score” value was 0.288. With ACATGGGT the “PBM E-score” value was 0.382. ACACTACA was tested, and the “PBM E-score” value was 0.397. For ATGATGTA, the “PBM E-score” value was 0.358. For TAACATAA, the “PBM E-score” value was 0.422. For AATACCCT, the “PBM E-score” value was -0.0975. GGGCACTA was tested, and the “PBM E-score” value was -0.105. For CATTTACG, the “PBM E-score” value was 0.303. For ATGCGAAT, the “PBM E-score” value was -0.0339. In the case of CCCGTGTC, the “PBM E-score” value was 0.168. In the case of CAGTAATG, the “PBM E-score” value was 0.167. With CCCCCCGG the “PBM E-score” value was -0.366. With TAGATATA the “PBM E-score” value was 0.0377. With TAATTCGA the “PBM E-score” value was 0.121. For CACATGGA, the “PBM E-score” value was 0.197. ATAACATC was tested, and the “PBM E-score” value was 0.327. For TAAGCGAA, the “PBM E-score” value was 0.122. For CGTGTAAC, the “PBM E-score” value was 0.443. For CACTACAC, the “PBM E-score” value was 0.394. For AACGTAAC, the “PBM E-score” value was 0.207. In the case of GACCTCCA, the “PBM E-score” value was -0.0969. In the case of CCGCGTAA, the “PBM E-score” value was 0.426. In the case of CATTACTA, the “PBM E-score” value was 0.225. For AGGAAGAC, the “PBM E-score” value was -0.0908. CTGGAACC was tested, and the “PBM E-score” value was -0.109. For GCTGTATA, the “PBM E-score” value was 0.153. CATACACC was tested, and the “PBM E-score” value was -0.076. With AATCTACT the “PBM E-score” value was 0.098. With ACAACATG the “PBM E-score” value was 0.451. With CTTCTAGC the “PBM E-score” value was -0.197. In the case of AACATGCC, the “PBM E-score” value was 0.388. AATCTGTA was tested, and the “PBM E-score” value was 0.186. GAATAACA was tested, and the “PBM E-score” value was 0.39. TTCTACAA was tested, and the “PBM E-score” value was 0.314. In the case of ATTAACGC, the “PBM E-score” value was 0.372. CAAATCTG was tested, and the “PBM E-score” value was -0.0335. AGTATGTG was tested, and the “PBM E-score” value was 0.115. With ATTGAGAA the “PBM E-score” value was 0.142. In the case of AGATTTGC, the “PBM E-score” value was -0.0168. CGACTGAC was tested, and the “PBM E-score” value was -0.137. In the case of GTTTTGAA, the “PBM E-score” value was 0.315. GGAAAAAC was tested, and the “PBM E-score” value was 0.0566. For AATCCTTG, the “PBM E-score” value was 0.103. For CATTCTGA, the “PBM E-score” value was -0.213. ACACGTGA was tested, and the “PBM E-score” value was 0.318. For GGCCCGAA, the “PBM E-score” value was -0.135. CACCTCAC was tested, and the “PBM E-score” value was 0.0105. In the case of GACGCGGA, the “PBM E-score” value was 0.0365. CTGTTTAC was tested, and the “PBM E-score” value was 0.371. CCATGACG was tested, and the “PBM E-score” value was -0.105. CTGGATCC was tested, and the “PBM E-score” value was -0.25. In the case of AAACGACT, the “PBM E-score” value was -0.0906. For CCGTGTCA, the “PBM E-score” value was 0.351. CCAAGTGC was tested, and the “PBM E-score” value was -0.171. GATCTACA was tested, and the “PBM E-score” value was 0.345. For ACTCTGTA, the “PBM E-score” value was 0.204. With ACCCTTAA the “PBM E-score” value was -0.0263. With CCGTTTAG the “PBM E-score” value was -0.0825. For CTCGTGTA, the “PBM E-score” value was 0.434. In the case of ACGTACAA, the “PBM E-score” value was 0.273. For AAGTAAGA, the “PBM E-score” value was 0.0354. For GTCGACCA, the “PBM E-score” value was -0.0364. For GAGTATAA, the “PBM E-score” value was 0.169. For AACATTTA, the “PBM E-score” value was 0.242. With CCCATGTC the “PBM E-score” value was 0.161. In the case of CCGTAAAG, the “PBM E-score” value was 0.0757. For AGTGTACA, the “PBM E-score” value was 0.301. For AGTCTAGG, the “PBM E-score” value was -0.15. For CTTGGTCC, the “PBM E-score” value was -0.159. CCGCGTAG was tested, and the “PBM E-score” value was 0.294. With ACTGCCCA the “PBM E-score” value was -0.0607. For GATTACCC, the “PBM E-score” value was 0.109. CCGTGTCC was tested, and the “PBM E-score” value was 0.0408. With AATGTAAT the “PBM E-score” value was 0.461. With AGACACAA the “PBM E-score” value was 0.172. With CCTGCGGC the “PBM E-score” value was -0.341. GGTAAGAA was tested, and the “PBM E-score” value was -0.0659. For GTTTTACA, the “PBM E-score” value was 0.408. In the case of CTTTTGCA, the “PBM E-score” value was 0.105. With CCATAGCA the “PBM E-score” value was -0.145. For CCTGTGTC, the “PBM E-score” value was 0.0583. In the case of CCACTAGC, the “PBM E-score” value was -0.111. In the case of ACATAGCA, the “PBM E-score” value was 0.392. In the case of ATGTTTTC, the “PBM E-score” value was 0.421. For AGATAGAA, the “PBM E-score” value was -0.166. AACACGAT was tested, and the “PBM E-score” value was 0.439. For CTGTAAAG, the “PBM E-score” value was 0.244. ATTAACGG was tested, and the “PBM E-score” value was -0.00314. In the case of ACTAGGAG, the “PBM E-score” value was -0.0601. For ACAGGGAA, the “PBM E-score” value was 0.0611. In the case of AACACGGA, the “PBM E-score” value was 0.374. With AACTACGT the “PBM E-score” value was 0.186. GGCGTAAA was tested, and the “PBM E-score” value was 0.217. GTTACAAC was tested, and the “PBM E-score” value was 0.258. TACATGCA was tested, and the “PBM E-score” value was 0.438. CTGGGAGA was tested, and the “PBM E-score” value was -0.262. CGCTATAA was tested, and the “PBM E-score” value was -0.00727. In the case of GCATGGCC, the “PBM E-score” value was -0.0405. ACGTGTAT was tested, and the “PBM E-score” value was 0.402. In the case of TAAGGCCA, the “PBM E-score” value was 0.0046. For GATTACTA, the “PBM E-score” value was 0.213. TCTTTGCA was tested, and the “PBM E-score” value was 0.0746. GAATGTAC was tested, and the “PBM E-score” value was 0.16. For ACACCGCG, the “PBM E-score” value was 0.15. For CCTATGTC, the “PBM E-score” value was 0.0957. For ACAACCAT, the “PBM E-score” value was 0.278. With AATCTACA the “PBM E-score” value was 0.438. With AACATGTA the “PBM E-score” value was 0.484. In the case of AAATTTAT, the “PBM E-score” value was 0.201. For ATGTAAGG, the “PBM E-score” value was 0.313. GTCGCGTA was tested, and the “PBM E-score” value was 0.414. In the case of GGCGTGAA, the “PBM E-score” value was -0.0431. In the case of AAGCGTGG, the “PBM E-score” value was -0.0995. CTGTGTAC was tested, and the “PBM E-score” value was 0.35. For CTGCGTTA, the “PBM E-score” value was 0.226. AGACTCAT was tested, and the “PBM E-score” value was -0.0539. For ATGTCAAG, the “PBM E-score” value was 0.305. For ACTATGTG, the “PBM E-score” value was 0.108. AACAACAC was tested, and the “PBM E-score” value was 0.375. In the case of ATATTGGG, the “PBM E-score” value was -0.261. With ATAGACTG the “PBM E-score” value was -0.0652. For GATGGACA, the “PBM E-score” value was -0.0833. AACATGCG was tested, and the “PBM E-score” value was 0.399. For CACTTACA, the “PBM E-score” value was 0.281. For ATATGTAG, the “PBM E-score” value was 0.3. With AACACATC the “PBM E-score” value was 0.291. In the case of ATGTATCG, the “PBM E-score” value was 0.323. For CAAACACG, the “PBM E-score” value was 0.314. For GTCATGCA, the “PBM E-score” value was 0.133. CTCGCTAC was tested, and the “PBM E-score” value was -0.181. For ACTTTGCC, the “PBM E-score” value was -0.0921. CACATGTC was tested, and the “PBM E-score” value was 0.22. For CAACATGG, the “PBM E-score” value was 0.403. With ATGTAATG the “PBM E-score” value was 0.479.
